TGFb SMAD3 inh = inhibitors of TGF-b signaling; HepG2 CAGA-GFP TGF-b/SMAD3 reporter, GFP fluorescence, 18 h; TGF-beta stimulated, 500 pg/mL final; Potency, µM (doses to about 46.1 µM), for the others: at the top dose activity, negative = inhibition, usual class: inhibitors; 410,000 tested, 1.2% active; note: % is set by controls: 0 for no effect and ±100 for the full control effect; nearly all actives have a fitted effect of over 65% in size
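Cell-based qHTS in HEPG2 carrying a CAGA-GFP Smad reporter; compounds added before 500 pg/mL final TGF-beta, 18 h incubation at 37 degrees C, GFP fluorescence quantified per cell by imaging cytometry.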
S2 tox = cell viability loss in ATXN counter-screen | S2 cells (HEK-293 line with an ATXN2-luciferase reporter) viability, CellTiter-Fluor protease fluorescence, 24 h | Potency, µM (titrated, usually from 56.7 µM), actives largely listed as cytotoxic | 400,000 tested, 0.49% active | AID 651635; note: nearly all actives have a fitted effect of over 40% in size
HepG2 tox = counter-screen for TGF-b inhibitors: cytotoxicity in HepG2 cells; Potency, µM (series often up to 46.1 µM), for the others: top-dose activity change, negative = cytotoxicity, hits mostly cytotoxic; AID 588856; HepG2 CAGA-GFP viability, ATP luminescence, 18 h; 410,000 tested, 0.76% active
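CellTiter-Glo luminescence gave cytotoxicity after 18 hours at 37 degrees C. The cells were HepG2 CAGA-GFP in 1% FBS DMEM, stimulated with 500 pg/mL TGF-beta after compound addition. %Activity was normalised to no-cell wells (complete cell-killing) and DMSO (no toxicity), and curves were fitted and classified.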
ATXN2 expr inh = ATXN2 expression inhibition | Potency, µM (highest dose often 57 µM), for the others: top-dose activity change, negative = inhibition, actives largely listed as inhibitors | HEK-293 ATXN2-luciferase reporter, luminescence, 24 h | 360,000 tested, 0.72% active; note: % is set by controls: 0 for no effect and ±100 for the full control effect; nearly all actives have a fitted effect of over 55% in size
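ATXN2-luciferase reporter cells (luciferase flanked by upstream and downstream ATXN2 gene portions) were treated 24 h at 37 °C with compounds at up to 57 uM. SteadyGlo luminescence gave expression; GF-AFC fluorescence gave viability.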
Apoferritin bind = candidate novel general anesthetic via apoferritin binding; P02791; apoferritin/1-aminoanthracene competitive binding, fluorescence; Potency, µM (series often up to 77.5 µM), inactives show at the highest dose activity change, negative = displacement, actives largely listed as inhibitors; 350,000 tested, 0.074% active; AID 485281; note: % is set by controls: 0 for no effect and ±100 for the full control effect; nearly all actives have a fitted effect of over 20% in size
Target sequence (P02791 2-175 limits assumed): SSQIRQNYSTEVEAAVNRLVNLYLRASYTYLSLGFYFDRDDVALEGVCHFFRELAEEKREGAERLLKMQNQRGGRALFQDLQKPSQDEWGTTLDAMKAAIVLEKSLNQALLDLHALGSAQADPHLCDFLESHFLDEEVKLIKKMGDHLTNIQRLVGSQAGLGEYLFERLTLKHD
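Read-out: endpoint 1-AMA fluorescence, excitation 380 nm and emission 535 nm, after compounds sit 10 min at room temperature with 10 uM horse-spleen apoferritin in 50% saturated 1-AMA/PBS. Values come from four-parameter Hill fits.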
Numbers without * were called inactive; i = inactive; u = inconclusive; x = not tested or not shown; [ ] = dose if it differs, or a comment. A selection: hits, their analogues and other compounds. The true share with any hit is near 2.4%. Calls come from the whole dose curve; as a rule, active = well fitted curve in the direction sought with a large enough effect; inconclusive = small, poorly fitted or top-dose-only effect, or another doubt; inactive = no such curve, though single readings can be large; an effect the other way counts as inactive or inconclusive. Potency is the fitted concentration of half-maximal effect.

SMILES | TGFb SMAD3 inh | S2 tox | HepG2 tox | ATXN2 expr inh | Apoferritin bind
Cc1ccccc1NC1=CC(=O)CC(C)(C)C1 | 1% | i | -1% | 1% | 7%
CN(C)c1ccc(/C=C/c2ccnc3c(Cl)ccc(Cl)c23)cc1 | 51% | x | -7% | x | x
Cc1ccc(C(=O)c2cn(Cc3ccccc3C)c3nc(C)ccc3c2=O)cc1 | u | u | -22% | u | u
C/C(=N\NC(=O)c1ccccc1NC(=O)c1ccc(Cl)cc1)c1ccncc1 | 4% | i | 1.3µM* | x | -14%
C[C@@H]1CCCCO[C@H](CN(C)Cc2ccc(C(F)(F)F)cc2)[C@H](C)CN([C@@H](C)CO)C(=O)c2cc(NC(=O)Cc3ccccc3)ccc2O1 | u | 13µM* | -46% | 0% | x
CCOC(=O)C1=C[C@@H](C(C)(C)C)N(S(=O)(=O)c2ccc(C)cc2)[C@H]1c1ccc(OC)cc1 | u | i | -16% | 0% | x
N#C/C(=N\Nc1cccc(C(F)(F)F)c1)C(=O)c1ccsc1 | 10µM* | i | -81% | x | -7%
CC(=O)Oc1ccc(NC(=O)Cc2ccccc2)c(C(=O)O)c1 | 13% | i | 5% | 3% | -5%
COc1cccc(NC(=O)c2ccc3nc(Cc4ccccc4)oc3c2)c1 | u | u | -3% | u | 2%
CCCc1cnc(Nc2nc(C(N)Cc3ccc(OC)cc3)cs2)nc1 (stereo not drawn) | u | u | 11µM* | u | x
CCOC(=O)c1c(-c2ccccc2)oc2cc(CN(C)C)c(O)c(CN(C)C)c12 | -5% | i | -48% | 14µM* | x
COc1ccc(NC(=S)NC(NC(=O)c2ccccc2Cl)C(Cl)(Cl)Cl)c([N+](=O)[O-])c1 (stereo not drawn) | -18% | i | -35% | 29% | u
CCc1nc2ccc(C(=O)NCCc3ccccn3)cn2c1N(C)Cc1ccc(N(C)C)cc1 | u | i | 13µM* | -1% | x
CCOC(=O)c1ccc(N2C(=O)c3n[nH]c(-c4ccco4)c3C2c2ccc(O)c(OC)c2)cc1 (stereo not drawn) | 10µM* | u | -69% | u | 58%
COc1ccc(Cl)cc1C(Nc1cccnc1)c1ccc2cccnc2c1O (stereo not drawn) | u | i | -9% | u | -20%
O=C(Cc1ccccc1Cl)N1CCN(c2ncccn2)CC1 | 28% | i | 0% | -7% | -14%
COc1ccc(NC(=O)c2nn(C)c3c2CSc2ccc(C)cc2-3)cc1OC | -27% | i | 11µM* | -34% | -11%
O=C(CCCN1C(=O)/C(=C/c2cccc(Br)c2)SC1=S)Nc1ccccn1 | -12% | u | -18% | 10µM* | -3%
CCCCC(=O)NC(c1ccco1)c1cc(Cl)c2cccnc2c1O (stereo not drawn) | u | x | -5% | u | -8%
COc1cccc(C(=O)Nc2cccc(-c3cn4ccsc4n3)c2)c1OC | 9% | x | -18% | x | 139%
Cc1ccc(SC/C(O)=C(\C#N)c2nc3ccccc3s2)cc1 | 25µM* | i | -23% | 16% | 6%
C=CC[C@H](CC(=O)N(CCO)Cc1ccccc1)C(=O)N[C@@H](COC(=O)[C@@H](CC=C)CC(=O)OC(C)(C)C)Cc1c[nH]c2ccccc12 | u | x | -21% | u | x
COc1ccc(S(=O)(=O)Nc2ccc(-n3cccc3)cc2)cc1 | -6% | x | -27% | -26% | -3%
O=C(NCc1ccc(F)c(F)c1)c1cccc2c(-c3cccnc3)coc12 | 1% | u | -33% | -35% | x
Nc1nc(SCc2ccccc2)ns1 | 2% | i | 1% | 38% | u
SMILES | TGFb SMAD3 inh | S2 tox | HepG2 tox | ATXN2 expr inh | Apoferritin bind
Cc1sc2nc(CN(C(=O)c3cccs3)C3CCCC3)[nH]c(=O)c2c1C | -18% | i | -21% | 13% | -22%
O=C(CSc1n[nH]c(-c2ccccn2)n1)Nc1cccc(Cl)c1 | u | i | -17% | 10µM* | -8%
Cc1ccc(-n2ncc(C(=O)NCCN3CCC(Cc4ccccc4)CC3)c2C2CCN(C(=O)OC(C)(C)C)CC2)cc1 | u | x | 13µM* | x | -8%
CCCCC(CC)Cn1c(N)c(C#N)c2nc3ccccc3nc21 (stereo not drawn) | u | i | 14µM* | -18% | -19%
NC[C@H]1O[C@H](O[C@@H]2[C@@H](O)[C@@H](O[C@H]3O[C@H](CO)[C@@H](O)[C@H](N)[C@@H]3O)[C@H](N)C[C@@H]2N)[C@H](O)[C@@H](O)[C@H]1O | x | x | x | 0% | x
Cc1ccccc1C(=O)N1CCN(c2ccc(NC(=O)c3cccc(OC(C)C)c3)cc2)CC1 | -1% | i | 25% | -7% | -6%
Cc1ncc2c(c1CNC(=O)c1ccccc1F)CCN(C(=O)c1csc(-c3cccs3)n1)C2 | x | i | x | x | x
C[C@@H]1CN([C@@H](C)CO)C(=O)c2cc(NS(C)(=O)=O)ccc2O[C@H]1CN(C)Cc1ccc(Oc2ccccc2)cc1 | u | u | -12% | -9% | x
Cc1ccc[n+](CC(=O)Nc2cc(C(F)(F)F)ccc2Cl)c1 | 6% | i | 5% | -7% | -9%
COc1cc(NC(=O)Nc2nc(C(N)Cc3ccc(C(F)(F)F)cc3)cs2)cc(OC)c1OC (stereo not drawn) | 11µM* | u | -106% | u | x
Nc1cc(N)nc(SCC(=O)Nc2ccc3c(c2)OCO3)n1 | -1% | i | -27% | -5% | -2%
CC(=O)NC(c1cccs1)c1cc([N+](=O)[O-])c2cccnc2c1O (stereo not drawn) | u | u | -10% | 13µM* | 3%
CCCNC(=O)c1ccc2c(=O)c(O)c(-c3cccc(Br)c3)[nH]c2c1 | u | i | 1% | 22µM* | 278%
COc1ccc2c(C(=O)NCc3ccc4c(c3)OCO4)c(-c3ccc(S(C)(=O)=O)cc3)sc2c1 | -5% | 35µM* | -3% | u | x
CCCCCCCCNS(=O)(=O)CCNCc1ccccc1OC | u | u | 13µM* | -36% | x
CCCCc1ccc(NC(=O)N2CCN(c3cc(C)nc4ccccc34)CC2)c(C)c1 | u | u | -23% | 18µM* | 2%
CO[C@@H](C(=O)N1Cc2[nH]nc(NC(=O)c3ccc(N4CCN(C)CC4)cc3)c2C1)c1ccccc1 | x | x | x | 27µM* | x
C[C@@H]1CC[C@H]2C(=O)N3[C@@H](CC[C@@H](C)[C@@H]3c3ccc(Br)cc3)C(=O)N2[C@@H]1c1ccc(Br)cc1 | x | x | x | x | -4%[15.3 µM]
CCc1ccccc1Nc1cc(C(=O)NCCCN(C)C2CCCCC2)c2ccccc2n1 | u | 16µM* | -84% | u | -1%
COC1=C2C[C@H](C)C[C@H](OC)[C@H](O)[C@@H](C)/C=C(/C)[C@H](OC(N)=O)[C@@H](OC)/C=C\C=C(\C)C(=O)NC(=CC1=O)C2=O | x | x | x | x | 1%
O=c1[nH]c(=O)n([C@H]2C[C@@H](O)[C@@H](CO)O2)cc1F | u | x | -37% | 1.1µM* | x
